Molecules are shown by their SMILES. The source made the active and inactive calls. Rule for the calls: active = hit-call score of the fitted dose curve at least 0.9, where 1 is the maximum; inactive = score below 0.9.

Read-out in this assay: CYP2C9 (gene 1559)
The assay is described as follows: LTEA_HepaRG_CYP2C9: Life Technologies and Expression Analysis (LTEA) Assay for CYP2C9 using HepaRG (AID 2283484). Particulars: mRNA level, 48 h; actives raise or lower the signal. How it is done:
LTEA_HepaRG is a cell based, multiplexed-readout assay that uses HepaRG, a human liver cell line, with measurements taken at 48 hours after chemical dosing on a 96-well plate.LTEA_HepaRG_CYP2C9 is one of 102 assay component(s) measured in the LTEA HepaRG cell culture assay. It is a marker of NR mediated metabolism.Data from the assay component LTEA_HepaRG_CYP2C9 was analyzed into 1 endpoint. This assay endpoint, LTEA_HepaRG_CYP2C9, was analyzed with bidirectional fitting relative to DMSO as the negative control and baseline of activity. Using a type of inducible reporter, measures of mRNA induction for gain or loss-of-signal activity can be used to understand regulation of transcription factor activity. To generalize the intended target to other relatable targets, this assay endpoint is annotated to the cyp intended target family, where the subfamily is xenobiotic metabolism.
A total of 1060 chemcials from the ToxCast library were tested in eight-point concentration-response experiments. Cell culture and cytotoxicity assays were conducted at Thermo Fisher Scientific's Custom Services facility (Madison, WI). A single lot of human HepaRG cells (Thermo Fisher Scientific, Frederick, MD) was used for the cell culture experiments. 96-well format collagen type I coated plates of human HepaRG cells were prepared using established methods. Briefly, cryopreserved HepaRG cells were thawed, plated at a density of approximately 100,000 cells/well in HepaRG Thaw, Plate, and General Purpose media (HPRG770, Thermo Fisher Scientific), and incubated for 48 hours. 0.5% DMSO was selected as vehicle control to balance the requisite need of DMSO in HepaRG cultures to maintain differentiation (for example, baseline metabolism, proportions of hepatocytes vs. cholangiocytes), while enabling further hepatic receptor pathway activation (for example, PXR and CAR) in response to chemical exposure. 48 hours after plating, the culture medium was replaced with HepaRG Serum-Free Incudtion Media. Cells were exposed to each test chemical in duplicate and maintained in CO2 incubators for another 48 hours. Chemical plates were thawed to room temperature and 200x concentrations of treatment groups were prepared. 8-point conentration-reponse curves were made with the highest exposure at 100 uM, followed by half-log dilutions, all in 0.5% DMSO. Each test plate contained variouse controls, induction positive controls (1mM phenobarbital), cytotoxicity positive controls ([…] aflatoxin B1), vehicle controls (0.5% DMSO), and total lysis controls (0.5% DMSO). Cell morphology images were taken using an Essen IncuCyte FLR automated microscope, with six 96-well plates imaged in about 24 minutes. Images were captured and exported and JPEG files. Spent culture media was transfered to black-well plates for the LDH assay, and remaining media was sorted at -80 C for later use. Cells were treated with RLT buffer and frozen until shipped for gene expression analysis. Total RNA was isolated from the cell suspension in 75 uL of Buffer RLT (Qiagen, Germantown, MD 20874) by Quintiles/Expression Analysis (Durham, NC) using a custom isolation procedure. Total RNA from each plate well was transferred to a preamplification plate. Fluidigm's 96.96 Dynamic ArrayTM (Fluidigm, Amsterdam, the Netherlands) technology was used for gene expression analyses by quantitative reverse transcription polymerase chain reaction (qRT-PCR, performed by Quintiles/Expression Analysis, Durham, NC)89. Standard TaqManTM Assays (Applied Biosystems/ThermoFisher Scientific, Foster City, CA) were used to assess the expression of 93 genes selected based on their selectivity and sensitivity to important hepatic receptors known to be modulated by environmental chemicals; importance in human hepatocyte functionality; and hepatotoxicity. […]
Consider `CCC(=NOC/C=C/Cl)C1=C(O)CC(C2CCOCC2)CC1=O` (stereo not given), for which the compound was classed as inactive.

Take `CCCCOC(=O)[C@@H](C)Oc1ccc(Oc2ccc(C#N)cc2F)cc1`: the result was inactive. The same measure, in the same setting: under `CCCCSP(=O)(SCCCC)SCCCC` stands “inactive”.

For `CCOP(=S)(OCC)Oc1cc(C)nc(C(C)C)n1`, the call was inactive. Same read-out and setting: as for `CN1COCN(Cc2cnc(Cl)s2)C1=N[N+](=O)[O-]`, the entry is “inactive”; as for `Cc1ccn2nc(S(=O)(=O)Nc3c(F)cccc3F)nc2n1`, “inactive”. Same read-out and setting: as for `CCOP(=O)(SC(C)CC)N1CCSC1=O` (stereo not given), the entry is “inactive”; as for `CC(C)N(C(=O)SCC(Cl)=C(Cl)Cl)C(C)C`, “inactive”; as for `CCOP(=S)(OCC)Oc1ccc2c(C)c(Cl)c(=O)oc2c1`, “inactive”. On the same count and under the same terms, under `CCc1cccc(C)c1N(C(=O)CCl)C(C)COC` (stereo not given) stands “inactive”; under `CCOP(=S)(OCC)SCCSCC`, “inactive”; under `CCCSP(=O)(OCC)Oc1ccc(Br)cc1Cl` (stereo not given), “inactive”. For `Cc1cc(C2CC2)nc(Nc2ccccc2)n1`, the compound was called inactive.

`CCc1cccc(CC)c1N(COC)C(=O)CCl`: the outcome was inactive. What is called AC50 is the concentration at which the activity in the assay is half-maximal. As for `C=C(C)[C@H]1Cc2c(ccc3c2O[C@@H]2COc4cc(OC)c(OC)cc4[C@@H]2C3=O)O1`, the AC50 was 3.67 µM (active). On to `CC(COc1ccc(Oc2ccccc2)cc1)Oc1ccccn1` (stereo not given), for which the compound was classed as inactive.

In the case of `CC[C@H](C)[C@H]1O[C@]2(C=C[C@@H]1C)C[C@@H]1C[C@@H](C/C=C(\C)[C@@H](O[C@H]3C[C@H](OC)[C@@H](O[C@H]4C[C@H](OC)[C@@H](NC)[C@H](C)O4)[C@H](C)O3)[C@@H](C)/C=C/C=C3\CO[C@@H]4[C@H](O)C(C)=C[C@@H](C(=O)O1)[C@]34O)O2`, the call was inactive.

As to `CSc1nc(NC(C)C)nc(NC(C)C)n1`, the AC50 is 85.9 µM (active). In the case of `CC(C1CC1)C(O)(Cn1cncn1)c1ccc(Cl)cc1` (stereo not given), the compound was classed as inactive. `CCCOc1nn(C(=O)NS(=O)(=O)c2ccccc2C(=O)OC)c(=O)n1C`: the outcome was inactive. Turning to `C[N+]1(C)CCCCC1`, the compound was called inactive. On the same count and under the same terms, as for `CNC(=O)ON=C(C)SC`, the entry is “inactive”; as for `CC(=NC#N)N(C)Cc1ccc(Cl)nc1`, “inactive”; as for `CCOC(=O)COc1cc(-c2nn(C)c(OC(F)F)c2Cl)c(F)cc1Cl`, “inactive”.

In the case of `C#CC(C)(C)NC(=O)c1cc(Cl)cc(Cl)c1`, the compound was classed as inactive. On the same count and under the same terms, as for `CCOP(=O)(NC(C)C)Oc1ccc(SC)c(C)c1` (stereo not given), the entry is “inactive”.

For `C[Si](Cn1cncn1)(c1ccc(F)cc1)c1ccc(F)cc1`, the concentration at half-maximal activity (AC50) is 35.5 µM (active). Turning to `O=C(O)c1cc(Oc2ccc(C(F)(F)F)cc2Cl)ccc1[N+](=O)[O-]`, the outcome was inactive. Still for that read-out and setting: as for `CCCSP(=O)(OCC)SCCC`, the entry is “inactive”. The same measure, in the same setting: under `COc1cc(OC)nc(Sc2cccc(Cl)c2C(=O)O)n1` stands “inactive”. For the compound `CCCOCC(=Nc1ccc(Cl)cc1C(F)(F)F)n1ccnc1`, the AC50 was 20.3 µM (active). Turning to `Cc1nn(-c2cc(NS(C)(=O)=O)c(Cl)cc2Cl)c(=O)n1C(F)F`, the compound was called inactive.

Take `O=[N+]([O-])c1cc(C(F)(F)F)c(Cl)c([N+](=O)[O-])c1Nc1ncc(C(F)(F)F)cc1Cl`: the AC50 is 17.8 µM (active). Regarding `CC1(C(=O)Nc2ccc(O)c(Cl)c2Cl)CCCCC1`, the compound was classed as inactive.

In the case of `CCCCN(CC)c1c([N+](=O)[O-])cc(C(F)(F)F)cc1[N+](=O)[O-]`, the compound was called inactive. On the same count and under the same terms, under `CCC(=O)Nc1ccc(Cl)c(Cl)c1` stands “inactive”. For the compound `FC(F)C(F)(F)OCC(Cn1cncn1)c1ccc(Cl)cc1Cl` (stereo not given), the AC50 was 38.1 µM (active). Turning to `CCNc1nc(Cl)nc(NC(C)(C)C#N)n1`, the compound was called inactive.

In the case of `Nc1nc(N)nc(NC2CC2)n1`, the outcome was inactive. Regarding `COP(=O)(OC)SCn1c(=O)oc2cc(Cl)cnc21`, the AC50 is 36.9 µM (active).

The values are drawn from PubChem BioAssay (EPA / NIEHS).
